40 sequences from the supplement of paper PMC6555819 can be followed below.

The test system of this experiment is VDR homodimer (NR concentration 270 nM). Put plainly: PBM binding z-score (relative to random genomic background probes); higher = stronger binding; sequences stand for … in GC…GCGATTGACAGCGTAGAATGAAGG
The procedure, abridged: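 For binding z-scores, the reference was random background probes on custom Agilent 4×180K protein-binding microarrays. These arrays were incubated 1 h with ligand-free nuclear receptor dimers in PBS pH 7.4, 2% milk, 0.02% Triton X-100, 1 mM DTT, 0.2 mg/mL BSA and 0.4 mg/ml salmon testes DNA. Fluorescence was scanned after antibody detection of each partner (one per run) and regression-normalized.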
CCGACTGGGGAAAAGGTTACCATACTCAGTACGA showed a PBM binding z-score of 0.0305.

The sequence CAAACGAGGGCATGAGTTGATAGCAAATGCCGAT had a PBM binding z-score of 1.62.

For TTACCAAAGTGAGCTGAGGTCGTTGATCCAACTC, the PBM binding z-score turned out to be 1.95.

Sequence TCGAGTAGGTTAGTGGCATTCAGAATGGCGTCGA gave a PBM binding z-score of -0.54.

As to CCAGACAGGTGAGAAGGTAATTCAGCCTCGATTA, the PBM binding z-score was -0.0971.

With CGTCCAAGGTCAGCAGGTCAGTGTAAGCGACGTG, the PBM binding z-score is 2.01.

Regarding GCAGACAGGTGAAACGAAGGTAACTCAGGGTGGC, the PBM binding z-score is -0.798.

With GCGATTGGGGCATCAGCAGGTTACCATAACTTAA, the PBM binding z-score was -0.374.

Sequence CCTTACGGGTCACTCCGGGTTATAGCATCGGAGT displayed a PBM binding z-score of 1.25.

Regarding CCTAGCAGGCCTATCTGGGTCACTCAAGGCTTGA, the PBM binding z-score was -0.239.

Regarding ACTCGGAGCACAAAGGTCAGAGCTACGCCAGTGA, the PBM binding z-score was 0.477.

AGAGTGAGGTTAAGATCAGGGAAACAGAATACAT displayed a PBM binding z-score of 1.06.

CAAACTAGGTCGCGAAAGGTCAAAGTCGAATGAC had a PBM binding z-score of 3.37.

As to CAAACTAGGTCTAAGGTCAAAGTCGAGCCAACCA, the PBM binding z-score came to 3.63.

Consider GATACAGGGTCAAGGCCAGAGTTCGCGTATTGAT, for which the PBM binding z-score is 4.76.

Regarding CCTACTAGGCCACGAAAGGTCATTGATTCAGTGA, the PBM binding z-score came out at 2.66.

With AGAATGAGGTTAAGATCAGGGACACAGAATACAT, the PBM binding z-score amounted to 1.12.

TCTTGTAGATCTAGCAGGTTAAGAAAGCCTGAGT yielded a PBM binding z-score of -0.0564.

Take CCGAGTAGGTTATAGGGCATTCAGGCAACGGTGA: the PBM binding z-score is 0.435.

In turn, TAGCCTAGGTCTTTCAGGGGCCAGTATAGAAAGC came in with a PBM binding z-score of -0.407.

In turn, CCTGGTAGGTCAATGGTCAGCTAAAGCAGCTCGC had a PBM binding z-score of 0.307.

For CCTACTGTGCCAAGGTCATTGATCAGTCAAAGCA, the PBM binding z-score amounted to 3.63.

Regarding TCTCGTTGGTCAAAGGTCACACACTCGAAATGCG, the PBM binding z-score was 2.94.

Consider TAGCCTAGGTCATTGGGCCACTATAGTACGCATC, for which the PBM binding z-score worked out at 1.77.

Take TAGCCTAGGTCATTCAGTGGCCAGTATAGAAAGC: the PBM binding z-score was 1.24.

Turning to TGAATGAGGTTATAAGATGAGGGAACGTTGCAAA, the PBM binding z-score is 0.388.

As for CAAACTAGGCCAAAGGTCAAAGTCGAGCCAACCA, the PBM binding z-score came to 1.61.

Consider GCAGGCAGGTGAAACGCAGGTAACTCAGGGTGGC, for which the PBM binding z-score was -0.723.

The sequence CTCGAAAGGTCGGTTGAGGTTAGTATACGGATAA registered a PBM binding z-score of 0.818.

Take CCAACTAGGTCAAGGACAGTGAATCTCCGCACGC: the PBM binding z-score is 0.694.

In turn, CCGACTGGGGCATAAAGGTTACCATACCATCCGG gave a PBM binding z-score of 0.423.

Sequence ACTAGTTGGTCAGCTGAGGTCAGACACAATTCGG displayed a PBM binding z-score of 1.76.

Consider AGTCAAAGTTCATCTAGGTACCGTAAGATATGCT, for which the PBM binding z-score was 5.46.

For CCGACAGGGGCAAAGGTTACCATACTCAGTACGA, the PBM binding z-score turned out to be 0.724.

As to CCTATTGGGCCATTCAGAGGTCATTGATCATATG, the PBM binding z-score was 3.79.

The sequence CCTATTAGTTGACCCTAAGGGCAACCGAAGCTCG displayed a PBM binding z-score of 1.72.

The sequence AGTCAAAGTTCCCTAGGTAACGTAAGATTCAGCT returned a PBM binding z-score of -0.324.

The sequence TGTAGCAGGCCAGAGGGTCACTCAAGAGGTACGG returned a PBM binding z-score of 0.427.

TAGCCTTGGTCAGATCGGGCCAGTATACGCTATA: the PBM binding z-score was -0.709.

The sequence ATCCCTAGGTAAAGTTCAGTGAAAGATCGATAGA displayed a PBM binding z-score of 2.35.
